Results filed as inconclusive are left out. A call without a number means that no potency is given here. Active and inactive are the calls of the source. Calls follow the shape of the full dose curve.

40 molecules from PubChem BioAssay (Tox21) can be followed below.

The assay in a line: qHTS assay to identify small molecule agonists of H2AX - cell viability counter screen (AID 1224847). Also: top concentration of the series differs between compounds; nearly all actives have a fitted effect of over 30% in size. Conditions: CHO-K1 viability, CellTiter-Glo luminescence, 3 h; series mostly up to 154 µM. A digest of the protocol: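 Read-out: CellTiter-Glo luminescence, 30 min RT. Cells: wild-type CHO-K1, 1000/well, 10% FBS, plated overnight at 37C. Treatment: 15 concentrations, 3 hr, 37C, 0.76% DMSO.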
On the technique in general: In qHTS, concentration-response curves come from the screen itself.
For `O=C(O)C[C@H](NC(=O)OCc1ccccc1)C(=O)O`, the Potency result was “inactive”. For `CCCCCCCCCI` the value was “inactive”; for `O=C=Nc1ccc(Cl)c(Cl)c1`, “inactive”. For `O=C1C(=O)c2ccccc2C(O)=C1C1CCC(c2ccc(Cl)cc2)CC1` (stereo not given) the value was “inactive”; for `C[C@@H](O)[C@H]1C(=O)N2C(C(=O)O)=C([C@H]3CCCO3)S[C@H]12`, “inactive”. Regarding `c1ccc(C[n+]2cccc3ccccc32)cc1`, the Potency result is “inactive”. Next, `CN(C)CCN1C(=O)c2ccccc2N(C)c2ccccc21`: “inactive”. Next, `CC(C)C=O`: “inactive”; `CCC1(CO)COCOC1`: “inactive”. For `Cc1cscn1` the value was “inactive”. Consider `C[C@H]1C[C@H](O)c2ccsc2S1(=O)=O`, for which the Potency entry was “inactive”. Consider `O=C(/C=C/c1ccccc1)OCCc1ccccc1`, for which the Potency result was “inactive”. Next, `CC1(C)[C@H](C(=O)O)N2C(=O)C[C@H]2S1(=O)=O`: “inactive”; `CC=C(Cl)Cl`: “inactive”. For `COC(=O)[C@H]1[C@H]2C[C@@H]3c4[nH]c5cc(OC)ccc5c4CCN3C[C@H]2C[C@@H](OC(=O)/C=C/c2ccc(O)c(OC)c2)[C@@H]1OC` the value was “inactive”; for `NCCNCCO`, “inactive”. For `N#CCc1ccc(Cl)cc1Cl` the value was “inactive”; for `CCCCC(CC)CN` (stereo not given), “inactive”.

Consider `CC(CN(C)C)C(C)(O)Cc1ccc(Cl)cc1` (stereo not given), for which the Potency entry is “inactive”. As for `C[C@@]12CCC[C@H]1[C@@H]1CC[C@H]3C[C@@H](O)CC[C@]3(C)[C@H]1CC2`, the Potency entry was “inactive”. For `C[C@]1(Cn2ccnn2)[C@H](C(=O)O)N2C(=O)C[C@H]2S1(=O)=O` the value was “inactive”; for `Cc1ccccc1N=C(N)Nc1ccccc1C`, “inactive”. For `O=C(O)c1ccc(OCCCOc2ccc(C(=O)O)cc2)cc1` the value was “inactive”. Next, `CC1(C)S[C@@H]2[C@H](NC(=O)C(c3ccccc3)S(=O)(=O)O)C(=O)N2[C@H]1C(=O)O` (stereo not given in full): “inactive”; `NC(=O)c1ccncc1`: “inactive”; `CO[C@]1(NC(=O)CSC(F)F)C(=O)N2C(C(=O)O)=C(CSc3nnnn3CCO)CO[C@H]21`: “inactive”. As to `CCCCN(CCN(CCCC)C(=O)N1CCOCC1)C(=O)N1CCOCC1`, the Potency entry was “inactive”. Next, `O=C1CCCCCCCCCCOCCCCO1`: “inactive”. For `C=C(C)C(=O)OCCOCCOC(=O)C(=C)C` the value was “inactive”. `COC(=O)C1=C(C)NC(C)=C(C(=O)O[C@@H]2CCCN(Cc3ccccc3)C2)[C@@H]1c1cccc([N+](=O)[O-])c1`: the Potency entry is “inactive”.

Consider `CCCCCC[C@@H](O)C/C=C\CCCCCCCC(=O)OCC(O)CO` (stereo not given in full), for which the Potency result was “inactive”. Consider `Cc1c(C)c2c(c(C)c1OC(=O)CCC(=O)OCCO)CC[C@@](C)(CCC[C@H](C)CCC[C@H](C)CCCC(C)C)O2`, for which the Potency entry is “inactive”. Next, `O=C(Cn1ccnc1[N+](=O)[O-])NCCO`: “inactive”; `Cc1ccccc1S`: “inactive”.

For the molecule `CC[N+](CC)(CCNC(=O)C(=O)NCC[N+](CC)(CC)Cc1ccccc1Cl)Cc1ccccc1Cl`, the Potency result was “inactive”.

Regarding `C=C1CCC2CC1C2(C)C` (stereo not given), the Potency entry was “inactive”. Next, `CCCCCCC(C)(C)C(=O)O`: “inactive”. Next, `Cc1ccc(C(C)(C)O)cc1`: “inactive”; `CCCCCC#CC(=O)OC`: “inactive”; `CCCCCCCC/C=C\CCCCCCCCO`: “inactive”.
